Test results: PubChem BioAssay AID1159580 (chemical genetic matrix, 2015)
“And” between values parts separate entries of the source, which are not always exact repeats. Equal entries are not always repeated. The whole screen tested about 5,500 compounds, of which about 2,000 (36%) were called active. Inconclusive results (about 18%) are left out. Rule as the data show it: active = normalized growth mostly below about 0.91 (no sharp cut-off); inconclusive = no clear call, values can overlap the other calls; inactive = mostly above about 0.92. The list shows a part of the results.

Assay: chemical genetic growth profiling, strain panel (AID 1159580);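 also: tested at 20 µM; growth read once vehicle control cultures reached saturation at 30 °C; 1 = growth at the plate median or of vehicle wells; lower values mean less growth of the strain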
Conditions: growth OD
[1] = S. cerevisiae deletion strains, locus YBR021W, strain FUR4, active compounds read low
[2] = S. cerevisiae deletion strains, locus YBR229C, strain ROT2, active compounds read low
[3] = S. cerevisiae deletion strains, locus YCL029C, strain bik1, active compounds read low
[4] = S. cerevisiae deletion strains, locus YDL035C, strain GPR1, active compounds read low
[5] = S. cerevisiae deletion strains, locus YDL074C, strain BRE1, active compounds read low
[6] = S. cerevisiae deletion strains, locus YDL101C, strain DUN1, active compounds read low
[7] = S. cerevisiae deletion strains, locus YDL185W, strain tfp1, active compounds read low
[8] = S. cerevisiae deletion strains, locus YDL192W, strain arf1, active compounds read low
[9] = S. cerevisiae deletion strains, locus YDR101C, strain arx1, active compounds read low
[10] = S. cerevisiae deletion strains, locus YDR162C, strain NBP2, active compounds read low
[11] = S. cerevisiae deletion strains, locus YDR318W, strain mcm21, active compounds read low
[12] = S. cerevisiae deletion strains, locus YDR388W, active compounds read low
[13] = S. cerevisiae deletion strains, locus YDR502C, strain sam2, active compounds read low
[14] = S. cerevisiae deletion strains, locus YEL061C, strain CIN8, active compounds read low
[15] = S. cerevisiae deletion strains, locus YER110C, active compounds read low
[16] = S. cerevisiae deletion strains, locus YER155C, strain BEM2, active compounds read low
[17] = S. cerevisiae deletion strains, locus YER167W, strain BCK2, active compounds read low
[18] = S. cerevisiae deletion strains, locus YGL078C, strain dbp3, active compounds read low
[19] = S. cerevisiae deletion strains, locus YGL086W, strain mad1, active compounds read low
[20] = S. cerevisiae deletion strains, locus YGL248W, strain PDE1, active compounds read low
[21] = S. cerevisiae deletion strains, locus YGR078C, strain PAC10, active compounds read low
[22] = S. cerevisiae deletion strains, locus YGR135W, strain pre9, active compounds read low
[23] = S. cerevisiae deletion strains, locus YGR229C, strain SMI1, active compounds read low
[24] = S. cerevisiae deletion strains, locus YGR252W, strain gcn5, active compounds read low
[25] = S. cerevisiae deletion strains, locus YHR030C, strain SLT2, active compounds read low
[26] = S. cerevisiae deletion strains, locus YHR079C, strain IRE1 (second series), active compounds read low
[27] = S. cerevisiae deletion strains, locus YHR094C, strain hxt1, active compounds read low
[28] = S. cerevisiae deletion strains, locus YHR129C, strain ARP1, active compounds read low
[29] = S. cerevisiae deletion strains, locus YHR200W, strain rpn10, active compounds read low
[30] = S. cerevisiae deletion strains, locus YIL066C, strain RNR3, active compounds read low
[31] = S. cerevisiae deletion strains, locus YIL073C, strain SPO22, active compounds read low
[32] = S. cerevisiae deletion strains, locus YIL125W, strain kgd1, active compounds read low
[33] = S. cerevisiae deletion strains, locus YIR030C, strain dcg1, active compounds read low
[34] = S. cerevisiae deletion strains, locus YJL095W, strain BCK1, active compounds read low
[35] = S. cerevisiae deletion strains, locus YJL134W, strain LCB3, active compounds read low
[36] = S. cerevisiae deletion strains, locus YJL168C, strain set2, active compounds read low
[37] = S. cerevisiae deletion strains, locus YJL187C, strain SWE1 (second series), active compounds read low
[38] = S. cerevisiae deletion strains, locus YJR043C, strain POL32, active compounds read low
[39] = S. cerevisiae deletion strains, locus YKL009W, strain mrt4, active compounds read low
[40] = S. cerevisiae deletion strains, locus YKL068W, active compounds read low
[41] = S. cerevisiae deletion strains, locus YKL085W, strain MDH1 (second series), active compounds read low
[42] = S. cerevisiae deletion strains, locus YKL085W, strain MDH1, active compounds read low
[43] = S. cerevisiae deletion strains, locus YKR001C, strain vps1, active compounds read low
[44] = S. cerevisiae deletion strains, locus YLR039C, strain RIC1, active compounds read low
[45] = S. cerevisiae deletion strains, locus YLR058C, strain SHM2, active compounds read low
[46] = S. cerevisiae deletion strains, locus YLR102C, strain apc9, active compounds read low
[47] = S. cerevisiae deletion strains, locus YLR268W, strain sec22, active compounds read low
[48] = S. cerevisiae deletion strains, locus YLR330W, strain CHS5, active compounds read low
[49] = S. cerevisiae deletion strains, locus YLR371W, strain rom2, active compounds read low
[50] = S. cerevisiae deletion strains, locus YLR418C, strain cdc73, active compounds read low
[51] = S. cerevisiae deletion strains, locus YML016C, strain PPZ1, active compounds read low
[52] = S. cerevisiae deletion strains, locus YML032C, strain rad52, active compounds read low
[53] = S. cerevisiae deletion strains, locus YML124C, strain tub3, active compounds read low
[54] = S. cerevisiae deletion strains, locus YMR078C, strain ctf18, active compounds read low
[55] = S. cerevisiae deletion strains, locus YMR223W, strain ubp8, active compounds read low
[56] = S. cerevisiae deletion strains, locus YMR307W, strain GAS1, active compounds read low
[57] = S. cerevisiae deletion strains, locus YNL067W, strain RPL9B, active compounds read low
[58] = S. cerevisiae deletion strains, locus YNL153C, strain GIM3, active compounds read low
[59] = S. cerevisiae deletion strains, locus YNL233W, strain BNI4, active compounds read low
[60] = S. cerevisiae deletion strains, locus YNL250W, strain rad50, active compounds read low
[61] = S. cerevisiae deletion strains, locus YNL271C, strain bni1, active compounds read low
[62] = S. cerevisiae deletion strains, locus YNL298W, strain CLA4, active compounds read low
[63] = S. cerevisiae deletion strains, locus YNL307C, strain MCK1, active compounds read low
[64] = S. cerevisiae deletion strains, locus YNR052C, strain pop2, active compounds read low
[65] = S. cerevisiae deletion strains, locus YOL012C, strain htz1
[66] = S. cerevisiae deletion strains, locus YOL147C, strain pex11, active compounds read low
[67] = S. cerevisiae deletion strains, locus YOR061W, strain CKA2, active compounds read low
[68] = S. cerevisiae deletion strains, locus YOR069W, strain VPS5, active compounds read low
[69] = S. cerevisiae deletion strains, locus YOR136W, strain idh2, active compounds read low
[70] = S. cerevisiae deletion strains, locus YOR144C, strain elg1, active compounds read low
[71] = S. cerevisiae deletion strains, locus YOR184W, strain ser1, active compounds read low
[72] = S. cerevisiae deletion strains, locus YOR316C, strain cot1, active compounds read low
[73] = S. cerevisiae deletion strains, locus YPL241C, strain CIN2, active compounds read low
[74] = S. cerevisiae deletion strains, locus YPR119W, strain clb2, active compounds read low
[75] = S. cerevisiae deletion strains, locus YPR141C, strain kar3, active compounds read low
[76] = S. cerevisiae deletion strains, locus YPR163C, strain tif3, active compounds read low
[77] = S. cerevisiae deletion strains, locus YPR167C, strain met16, active compounds read low
[78] = S. cerevisiae deletion strains, strain wtn01, active compounds read low
[79] = S. cerevisiae strains, strain wild type, active compounds read low

Measured: normalized growth

Cc1cc(O)c(C=O)c2c1C(=O)Oc1c(C)c(O)c3c(c1O2)C(O)OC3=O (stereo unspecified)
inactive: [1] 1.03 | [2] 1 | [3] 0.981 | [4] 0.944 | [5] 0.956 | [6] 0.955 | [7] 0.954 | [8] 0.992 | [9] 0.994 | [10] 0.948 | [11] 0.98 | [12] 0.98 | [13] 0.974 | [14] 0.975 | [15] 0.971 | [16] 1.02 | [17] 0.993 | [18] 0.989 | [19] 0.966 | [20] 1 | [21] 0.988 | [22] 0.951 | [23] 1.03 | [24] 1.02 | [25] 0.984 and 0.994 | [26] 0.97 | S. cerevisiae deletion strains, locus YHR079C, strain IRE1, active compounds read low 0.983 | [27] 0.971 | [28] 0.963 | [29] 0.983 | [30] 0.962 | [31] 0.831 | [32] 0.974 | [33] 0.995 | [34] 1.02 and 0.991 | [35] 0.986 | [36] 0.969 | [37] 0.88 | [38] 0.973 | S. cerevisiae deletion strains, locus YJR066W, strain TOR1, active compounds read low 0.965 | [39] 0.933 | [40] 0.98 | [41] 0.974 | [42] 0.974 | [43] 1.01 | [44] 0.996 | [45] 0.937 | [46] 0.986 | S. cerevisiae deletion strains, locus YLR113W, strain HOG1, active compounds read low 0.984 | [47] 0.965 | [48] 0.99 | [49] 0.948 | [50] 0.999 | [51] 0.957 | [52] 0.995 | [53] 0.975 | [54] 0.959 | [55] 0.966 | [56] 1.14 | [57] 0.981 | [58] 0.959 | S. cerevisiae deletion strains, locus YNL183C, strain NPR1, active compounds read low 0.944 | [59] 1.03 | [60] 0.963 | [61] 0.946 | [62] 0.986 | [63] 0.978 | [64] 0.955 | [65] 0.674 | [66] 0.97 | [67] 0.963 | [68] 0.982 | [69] 0.985 | [70] 0.974 | [71] 1.01 | S. cerevisiae deletion strains, locus YOR231W, strain MKK1, active compounds read low 0.982 | [72] 0.984 | [73] 0.994 | S. cerevisiae deletion strains, locus YPL256C, strain CLN2, active compounds read low 0.928 | [74] 0.979 | [75] 0.969 | [76] 0.993 | [77] 0.983 | [78] 0.963 | [79] 0.907

Cc1cc(O)c(C)c2c1C(=O)Oc1c(C)c(O)c(C(=O)O)c(C)c1O2
inactive: S. cerevisiae deletion strains, locus YAL013W, strain DEP1, active compounds read low 0.997 | [1] 0.966 | [2] 0.993 | [3] 0.973 | [4] 0.998 | [5] 1 | [6] 0.988 | S. cerevisiae deletion strains, locus YDL134C, strain PPH21, active compounds read low 0.98 | [7] 0.989 | [8] 0.983 | [9] 0.974 | S. cerevisiae deletion strains, locus YDR150W, strain NUM1, active compounds read low 0.999 | [10] 1.02 | [11] 0.971 | [12] 0.98 | [13] 0.982 | [14] 1 | [15] 0.978 | [16] 0.991 | [17] 0.994 | [18] 0.968 | [19] 0.977 | [20] 0.989 | [21] 1.01 | [22] 1 | [23] 1.01 | [24] 0.961 | [25] 0.989 | [26] 0.982 | [27] 0.979 | [28] 0.997 | [29] 0.978 | [30] 0.988 | [31] 0.999 | [32] 0.983 | [33] 0.991 | [34] 1.01 | [35] 0.989 | [36] 0.974 | [37] 0.988 | [38] 1.01 | S. cerevisiae deletion strains, locus YJR075W, strain HOC1, active compounds read low 1.01 | [39] 0.964 | [40] 0.985 | [41] 0.992 | [42] 0.992 | S. cerevisiae deletion strains, locus YKL190W, strain CNB1, active compounds read low 1 | [43] 0.982 | [44] 1.01 | [45] 0.997 | [46] 0.988 | S. cerevisiae deletion strains, locus YLR262C, strain YPT6, active compounds read low 1 | [47] 0.99 | [48] 0.998 | S. cerevisiae deletion strains, locus YLR342W, strain FKS1 (second series), active compounds read low 0.983 | [49] 0.976 | [50] 0.974 | [51] 0.99 | [52] 0.965 | [53] 0.991 | [54] 0.973 | [55] 0.966 | S. cerevisiae deletion strains, locus YMR263W, strain SAP30, active compounds read low 1 | [56] 0.976 | [57] 1 | S. cerevisiae deletion strains, locus YNL128W, strain TEP1, active compounds read low 0.998 | [58] 1 | [59] 0.997 | [60] 0.972 | [61] 0.966 | [62] 0.967 | [63] 0.972 | S. cerevisiae deletion strains, locus YNL322C, strain KRE1, active compounds read low 1 | [64] 0.967 | S. cerevisiae deletion strains, locus YOL006C, strain TOP1, active compounds read low 0.986 | [65] 0.731 | [66] 0.988 | [67] 0.99 | [68] 0.99 | [69] 0.979 | [70] 0.985 | [71] 0.942 | [72] 0.977 | S. cerevisiae deletion strains, locus YPL055C, strain LGE1, active compounds read low 1.04 | [73] 0.972 | [74] 0.979 | [75] 0.972 | [76] 0.983 | [77] 0.985 | [78] 0.98 | [79] 1
